Compound activity from PubChem.
Mtb FBA inh = inhibitors of M. tuberculosis fructose-bisphosphate aldolase. P9WQA3. purified M. tuberculosis FBA, fluorescence read-out. inhibition, % at 1 µM. 360,000 tested, 2.3% active; in the data active = inhibition above about 27%;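 note: 0% = vehicle and 100% = reference inhibitor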
Target sequence (P9WQA3 whole entry, looked up): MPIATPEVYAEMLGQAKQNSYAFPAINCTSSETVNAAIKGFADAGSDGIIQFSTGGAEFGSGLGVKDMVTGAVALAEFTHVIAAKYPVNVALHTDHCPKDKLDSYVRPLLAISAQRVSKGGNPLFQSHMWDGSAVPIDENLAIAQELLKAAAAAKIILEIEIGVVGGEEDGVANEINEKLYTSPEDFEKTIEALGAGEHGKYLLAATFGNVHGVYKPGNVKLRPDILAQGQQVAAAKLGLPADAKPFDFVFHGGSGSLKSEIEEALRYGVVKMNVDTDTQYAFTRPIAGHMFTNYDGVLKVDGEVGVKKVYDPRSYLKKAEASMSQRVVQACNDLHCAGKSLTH
PrPC surface inh = reduces human prion protein on the cell surface | inhibition, % at 13.8 µM | 370,000 tested, 0.43% active | P04156 | cell surface PrPC, TR-FRET read-out; in the data active = inhibition above about 24%; note: 0% = median of the test wells and 100% = reference compound wells
BH1578 lux ind = induces V. cholerae light production without autoinducers; V. cholerae BH1578 lux reporter, luminescence, 6 h; 350,000 tested, 0.16% active; activation, % at 18.7 µM; in the data active = activation mostly above about 9.7%, no sharp cut-off
3CLpro inhibitor = SARS-CoV 3CLpro protease inhibition. P0C6X7. recombinant SARS-CoV 3CLpro, quenched FRET peptide cleavage. inhibition, % at 6 µM. 290,000 tested, 0.14% active. AID 1706; in the data active = inhibition above about 12%
GDH-TPI inh = inhibits GDH-TPI coupling enzymes, artifact for Mtb FBA screen; GDH-TPI coupled enzyme counterscreen, NADH absorbance; inhibition, % at 4.8 µM; 360,000 tested, 1.2% active; in the data active = inhibition above about 30%;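 note: 0% = DMSO wells and 100% = wells lacking the enzyme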
Active calls of the source: *; i = inactive; x = not tested or not shown; + = active, no number. Rows were chosen to be rich in hits. Some 3.9% of all compounds tested hit in one or more screens of this group.

SMILES	Mtb FBA inh	PrPC surface inh	BH1578 lux ind	3CLpro inhibitor	GDH-TPI inh
COC(=O)C1C2c3ccccc3OC1(C)N=c1s/c(=C/c3cnn(C)c3)c(=O)n12 (stereo not drawn)	2	-1	i	2	14
O=C(N/C(=C/c1ccc(Cl)cc1)c1nc2ccccc2[nH]1)c1ccco1	4	6	0	0	42*
COc1ccc(OC)c(Cc2nnc(CCC(=O)NC3CCCCC3)o2)c1	0	-1	-1	3	14
Cc1csc(C(=O)O)c1NC(=O)c1cccc([N+](=O)[O-])c1	-2	-4	0	1	9
COC(=O)C(=N/Nc1ccccc1C(=O)OC)/C(C)=N/O	-4	-5	0	1	44*
O=C(NCc1cccc(C(F)(F)F)c1)C1CC(c2c(Cl)cccc2Cl)=NO1 (stereo not drawn)	3	1	i	-2	17
Cc1oc2c(CN3CCC(C)CC3)c(O)ccc2c(=O)c1-c1ccccc1	181*	5	i	-1	15
COc1ccc(N=Cc2ccc(N(CCC#N)CCC#N)cc2)cc1	-3	1	-1	x	49*
COc1cc(OC)cc(C(=O)Nc2cc(-c3cn4cccnc4n3)ccc2C)c1	+	-4	i	2	11
O=S(=O)(Nc1ccc(-c2nc3cccnc3s2)cc1)c1cccs1	+	4	-1	-1	15
CC(=O)Nc1cccc(-c2nc3ccc(NC(C)=O)cc3s2)c1	+	-25	i	-10	21
CN(C(=O)CN1C(=O)S/C(=C\c2ccc(Cl)cc2)C1=O)C1CCS(=O)(=O)C1 (stereo not drawn)	5	1	0	-3	38*
O=C1OCCN1C(=O)[C@H]1[C@H](c2ccccc2)C(c2ccc(F)cc2)=NN1c1ccc(Br)cc1	35*	-1	-2	x	24
O=C(N/N=C/c1ccc(Br)o1)c1cccnc1	1	1	0	2	16
Nc1c(Cl)ncnc1N/N=C/c1cccc(O)c1	-2	-29	i	-1	42*
Cc1ccccc1C(=O)OCc1cnc(Cl)s1	2	1	-1	6	1
CNc1cncc(-c2ccc(OCCCN(C)C)nc2)n1	+	-10	i	x	14
NC(=S)N=Nc1c(O)cc(O)c2[nH]c(=O)ccc12	-4	-15	x	x	37*
N=c1sccn1Cc1ccc(Cl)cc1Cl	-2	-4	0	-6	9
CC(=O)c1ccc(NC(=O)/C(=C\c2cccs2)NC(=O)c2ccco2)cc1	-5	-3	-1	-1	33*
O=C(NCc1cccc(Cl)c1)c1ccc(-n2cncn2)c2ccoc12	0	0	i	x	-11
COC(=O)C[C@H]1CC[C@@H]2[C@H](COc3ccc(NC(=O)NCc4ccccc4)cc3C(=O)N2C)O1	x	1	x	x	x
Cc1cc(C)c2c(N)c(C(=O)c3ccccc3)oc2n1	5	-3	i	0	8
Cc1ccc(-n2c(-c3cccs3)nc3nc4ccccc4nc32)cc1	x	2	x	8	x
Cn1c(-c2ccsc2)c(-c2cccs2)c2cc(-c3ccc4cc[nH]c4c3)ccc21	5	2	-4	x	35*
SMILES	Mtb FBA inh	PrPC surface inh	BH1578 lux ind	3CLpro inhibitor	GDH-TPI inh
c1cncc(-c2nnc(-c3ccco3)o2)c1	114*	-6	-17	3	-2
CC(C)NC(=O)c1cc(C2CCCCN2S(=O)(=O)c2ccc(C#N)cc2)on1 (stereo not drawn)	-2	-1	0	x	7
Cc1ccc(C(=O)OCc2cc(=O)n3c(C)csc3n2)s1	10	10	-1	x	22
Cc1cc(C)c(C(O)c2ncc(-c3ccccc3Cl)[nH]2)c(C)c1 (stereo not drawn)	1	1	-1	x	11
COc1ccccc1CNC(=O)COC(=O)c1cnccn1	0	-2	x	-5	-4
N#Cc1c(N2CCN(C(=O)c3ccco3)CC2)nc(-c2ccccc2)c2c1CCCC2	22	-14	i	5	13
CCCCc1cc(=O)oc2c(CN(CC)CC)c(O)c(Cl)cc12	x	-3	0	1	7
COc1ccc(-c2cc(-c3ccccc3)nc(Cl)n2)cc1OC	12	2	i	3	33*
COc1cc(/C=C/C(=O)Nc2ccc(C(C)=O)cc2)cc(OC)c1OC	1	-10	i	1	45*
COC(=O)C(NC(=O)c1ccccc1)=C1C=C(C)OC(C)=C1	-3	-5	1	-3	31*
O=C(Nc1ncccc1O)c1ccc(Cl)c(S(=O)(=O)N2CCCC2)c1	-5	5	0	x	6
COc1cccc2cc(-c3nc4ccccc4[nH]3)c(=O)oc12	2	-13	-1	-1	31*
Cc1ccccc1OCC(=O)NCCC(=O)O	0	-5	i	0	7
CC[C@@]1(O)C(=O)OCc2c1cc1n(c2=O)Cc2cc3c(CN(C)C)c(O)ccc3nc2-1	8	-2	4	x	34*
Cc1cc(C)nc(NC(=O)/C=C/c2ccccc2Cl)c1	2	17	2	-5	8
CC(=O)Nc1nc(SCC(=O)NCc2ccc(F)cc2)[nH]c(=O)c1NC(=O)c1cccs1	0	-1	0	2	4
Cc1ccc(CNc2nnnn2C)cc1	3	6	0	-6	2
Cc1ccc(NC(=O)CS(=O)CC(=O)NC23CC4CC(CC(C4)C2)C3)cc1 (stereo not drawn)	0	0	0	3	-8
O=C1CCCC2=C1C(c1ccncc1)n1c(nc3ccccc31)N2 (stereo not drawn)	+	3	-1	2	14
CCOc1ccc(/C=C/c2nc(C#N)c(NCCCN(C)C)o2)cc1	16	-20	0	1	36*
COc1ccc(Cl)c2sc(N(CCN(C)C)C(=O)C3=COCCO3)nc12	-1	1	-4	x	9
O=C1C=C(c2ccc(Cl)c(C(F)(F)F)c2)C[C@@H](c2ccc3c(c2)OCO3)C1	-2	3	i	x	14
CCc1cc(=O)oc2c3c(cc(OCC(=O)NC4CC4)c12)OC(C)(C)CC3	+	1	0	2	19
COc1cc(/C=N/NC(=O)c2nc(C)cc(C)n2)ccc1O	1	3	-1	-1	37*
O=C(O)CCn1c2ccccc2c2nc3ccccc3nc21	-1	-6	i	8	31*
SMILES	Mtb FBA inh	PrPC surface inh	BH1578 lux ind	3CLpro inhibitor	GDH-TPI inh
C=CCOc1ccc(/C(O)=C2\C(=O)C(=O)N(CCOC)C2c2cccnc2)cc1 (stereo not drawn)	3	-2	i	1	34*
CC(C)c1nc(SCC(=O)c2ccc(F)cc2)c2ccccc2n1	2	7	i	2	7
CCN1C(=O)/C(=C\N(C(C)=O)c2ccccc2)OC1=S	-2	-3	-1	-4	63*
Cc1nc2c(=O)n(C)c(=O)nc-2n(C)n1	-12	25*	0	6	1
O=C(c1ccncc1)c1ccc(NS(=O)(=O)c2ccc(Br)s2)cc1	-2	0	i	0	39*
Nc1ncnc2c1ncn2[C@@H]1O[C@H](CNCc2ccccc2OCC(=O)N2CCCCC2)[C@@H](O)[C@H]1O	-3	-4	i	x	-1
